Drawing on PubChem BioAssay AID743126 (The Scripps Research Institute Molecular Screening Center, 2013), this text covers inhibition for 56 compounds.

Each structure is given as a SMILES string. The campaign covered roughly 370,000 compounds. About 2,100 (0.57%) were called active.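 The calls were made as follows: active = inhibition above mean plus 3 SD of compounds lying within the high and low control bounds (cut at about 19% in these data); inactive = the rest.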 The list comes from a sample in which actives are over-represented; it also holds similar structures and randomly drawn compounds.

For this experiment, the target named is Group 3 secretory phospholipase A2 (Homo sapiens) (UniProt Q9NZ20). Briefly: HGIII-sPLA2 enzyme inhibition – biochemical, QFRET, BODIPY PC-A2 liposome substrate, primary screen (AID 743126).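 Also: 0% = median of test compound wells and 100% = no enzyme DMSO wells.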 To be noted: QFRET BODIPY PC-A2 liposome hydrolysis, fluorescence; at 12.2 µM; hits give high values.
Chain of Group 3 secretory phospholipase A2 (Homo sapiens) (Q9NZ20 whole entry, looked up): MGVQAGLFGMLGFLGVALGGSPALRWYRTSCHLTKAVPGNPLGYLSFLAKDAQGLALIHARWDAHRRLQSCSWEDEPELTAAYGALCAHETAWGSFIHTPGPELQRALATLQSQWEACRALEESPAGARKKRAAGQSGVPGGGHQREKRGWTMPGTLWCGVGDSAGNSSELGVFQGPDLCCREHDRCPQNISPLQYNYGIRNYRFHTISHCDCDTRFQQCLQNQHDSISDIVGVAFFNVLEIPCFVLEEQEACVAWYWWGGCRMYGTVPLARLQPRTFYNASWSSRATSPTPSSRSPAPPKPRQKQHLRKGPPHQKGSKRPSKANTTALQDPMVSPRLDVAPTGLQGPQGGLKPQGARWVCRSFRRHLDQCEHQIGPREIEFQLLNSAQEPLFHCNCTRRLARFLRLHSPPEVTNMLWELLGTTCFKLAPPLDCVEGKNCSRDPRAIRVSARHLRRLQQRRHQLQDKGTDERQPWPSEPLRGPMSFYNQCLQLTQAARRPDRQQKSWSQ
As for `CC[C@]1(O)C[C@@H]2CN(CCc3c([nH]c4ccccc34)[C@@](C(=O)OC)(c3cc4c(cc3OC)N(C)[C@H]3[C@@](O)(C(=O)OC)[C@H](OC(C)=O)[C@]5(CC)C=CCN6CC[C@]43[C@@H]65)C2)C1`, the inhibition (commonly the relative decrease from the control value, in per cent) is 24.8% (active).

In the case of `O=C(NNC(=S)NC1CCCCC1)c1ccccc1Cl`, the inhibition is 20.1% (active).

On to `CN(C)Cc1cn(-c2ccc(-c3noc4c3C(=O)N(CC(=O)N3CCOCC3)CC4)cc2)nn1`, for which the inhibition is 1.51% (inactive).

In the case of `COc1cccc(Cn2cc(COC(=O)Nc3ccc(F)cc3)nn2)c1`, the inhibition is -7.76% (inactive).

Regarding `CCOc1ccc(Oc2c(Cl)cnn(-c3ccc(C)cc3)c2=O)cc1`, the inhibition is 8.12% (inactive).

Take `O=C(CN1CCN(c2ccc(O)cc2)CC1)Nc1ccc(-c2ccccc2)cc1`: the inhibition was 2.26% (inactive).

`O=C(c1cn(-c2ccccc2)nc1-c1cccnc1)N1CCN(S(=O)(=O)c2ccccc2F)CC1`: the inhibition is -9.4% (inactive).

For the compound `CCOC(=O)CNC(=O)/C=C/c1c(Cl)cccc1Cl`, the inhibition is -5.13% (inactive).

For the compound `Cc1ccc(S(=O)(=O)NCc2nc3ccccc3c(=O)n2N)cc1`, the inhibition was 2.93% (inactive).

Turning to `COc1ccccc1-c1cnn2c(N3CCOCC3)cc(C)nc12`, the inhibition was 17.5% (inactive).

Take `O=C(Nc1cccc(Cl)c1)OC1CC2CC1[C@H]1CCCCN1[C@H]2Cc1ccccc1` (stereo partly specified): the inhibition is -3.5% (inactive).

In the case of `NC(Cc1ccc(F)cc1)c1csc(Nc2nncc3ccccc23)n1` (stereo unspecified), the inhibition was 9.76% (inactive).

As for `COC1=C[C@H](C(=O)NCCNC(C)=O)[C@H](C)[C@@H](c2ccccc2)CC1=O`, the inhibition is -0.85% (inactive).

With `CCOC(=O)[C@]12CCCCC/C=C\1N(Cc1ccc(OC)cc1)C(=O)[C@H]2CC(=O)NCc1ccc(C)o1`, the inhibition is -4.43% (inactive).

For `Cc1ccc(NCc2n[nH]c(=S)n2-c2ccccc2)cc1Cl`, the inhibition is 12.3% (inactive).

Take `O=C(c1ccc2c(c1)C(=O)N(Cc1ccncc1)C2=O)N1CCN(S(=O)(=O)c2ccc(OC(F)(F)F)cc2)CC1`: the inhibition was 0.57% (inactive).

For the compound `COc1ccc(C2Nc3ccccc3C(=O)N2Cc2cccs2)cc1COc1c(C)cccc1C` (stereo unspecified), the inhibition was 4.57% (inactive).

In the case of `C=CCn1c(SCC(N)=O)nnc1-c1ccccc1OC`, the inhibition is 6.66% (inactive).

Take `N#Cc1ccccc1NC(=O)COc1c(Br)cc(Br)c2cccnc12`: the inhibition is 5.73% (inactive).

With `Brc1ccccc1C1Nc2cccc3cccc(c23)N1`, the inhibition is 27.1% (active).

In the case of `CC(=O)O[C@@]1(C(C)=O)CCC2[C@H]3C=C(C)C4=CC(=O)CC[C@@]4(C)C3CC[C@]21C` (stereo partly specified), the inhibition was 14% (inactive).

`CCOC(=O)C(=O)N(Cc1ccccc1)c1ccccc1C(=O)Nc1cc(OC)ccc1OC`: the inhibition was -2.65% (inactive).

Turning to `COP(=O)(O)CNC(=O)OCc1ccccc1`, the inhibition was 2.13% (inactive).

Take `Cc1ccccc1CN1CCCCC(NC(=O)Nc2ccccc2F)C1=O` (stereo unspecified): the inhibition was 4.74% (inactive).

Take `O=C(CN1CCCc2ccccc21)NCc1ccc(F)cc1`: the inhibition was 7.05% (inactive).

Regarding `CCCCNC(=O)C[C@H]1C[C@@]2(C(=O)OC)C(=C[C@H](COCc3ccccc3)O[C@@H]2C)N(Cc2ccc(Cl)cc2Cl)C1=O`, the inhibition is -3.1% (inactive).

On to `Nc1ccc2[nH]c(=S)sc2c1`, for which the inhibition was 1.91% (inactive).

For `O=C1CC(c2ccc3c(c2)OCO3)N=C2N(CC3CC3)C/C(=C/c3ccccc3)N12` (stereo unspecified), the inhibition was -10.4% (inactive).

For `CC1CCN(C(=S)NC(=O)c2ccccc2Br)CC1`, the inhibition was 16.3% (inactive).

On to `CCN(CC)C(=O)CC[C@@H]1CC[C@]2(CCCN(S(=O)(=O)C3CCCCC3)C2)O1`, for which the inhibition was 11.9% (inactive).

As to `COc1cccc(NC(C)=[N+](C)CCNS(=O)(=O)c2ccc(Cl)cc2)c1`, the inhibition was 22.1% (active).

Consider `O=C(CCc1c[nH]c2ccccc12)NCCOc1ccccc1`, for which the inhibition was -37% (inactive).

As for `COc1ccc(N2CCN(CCNS(=O)(=O)c3ccc([N+](=O)[O-])cc3)CC2)cc1`, the inhibition was -4.09% (inactive).

For the compound `CCOc1ccc(-n2c(SCC(=O)Nc3cc(C)c(NC(=O)c4ccccc4)cc3OC)nnc2-c2cccs2)cc1`, the inhibition is -11.7% (inactive).

Turning to `O=C(NC1CCCCN(Cc2cccc(C(F)(F)F)c2)C1=O)c1ccccc1I` (stereo unspecified), the inhibition is -1.99% (inactive).

Consider `CCN(C(=O)[C@@H](C1CC1)[C@@H](O)c1ccc2ccccc2c1)c1ccccc1`, for which the inhibition is 4.03% (inactive).

Consider `CSc1ccc(NC(=O)/C=C/C(=O)O)cc1`, for which the inhibition is 22.1% (active).

On to `O=C(CSc1ccccc1F)NC1CCS(=O)(=O)C1` (stereo unspecified), for which the inhibition is 1.4% (inactive).

`O=C(OCC#CCSc1nnc(-c2ccco2)o1)c1ccc(F)cc1`: the inhibition is 1.02% (inactive).

Regarding `CC1=CC(C)(C)NC(=S)N1c1ccccc1`, the inhibition was 20.1% (active).

For the compound `Cc1cc(NS(=O)(=O)c2ccc(NC(=O)CSc3nnc(SCc4ccc(F)cc4)s3)cc2)nc(C)n1`, the inhibition is -29.3% (inactive).

Consider `O=C(CCS(=O)(=O)c1ccccc1)Nc1ccc(Cl)c(Cl)c1`, for which the inhibition was -9.24% (inactive).

On to `COc1ccc(C(N)c2csc(NC(=O)Nc3cccc(C(F)(F)F)c3)n2)cc1` (stereo unspecified), for which the inhibition is 27.4% (active).

As to `CN(C(N)=NC(=O)/C=C/c1ccccc1)C(C#Cc1ccccc1)Cc1ccccc1` (stereo unspecified), the inhibition is 2.67% (inactive).

As to `COc1ccccc1CCNC(=O)C1CCN(c2nc(C)cc(C)n2)CC1`, the inhibition was -0.08% (inactive).

For the compound `CCCCCCCCCCOC(=O)C[N+](C)(C)CC1CCCCC1O` (stereo unspecified), the inhibition is 19.3% (active).

As for `COc1ccc(CCNC(=O)CSc2nc3c([nH]2)c(=O)n(C)c(=O)n3C)cc1`, the inhibition is 5.11% (inactive).

As to `Cc1ccc(-c2csc(NNC(=O)c3ccccc3)n2)cc1`, the inhibition was 41.2% (active).

Regarding `COC(=O)c1ccc2nc(-c3ccccc3)c(Cc3ccc(OC)cc3C)n2c1`, the inhibition is -8.3% (inactive).

For the compound `COCCn1c(SCC(=O)Nc2cc(OC)ccc2OC)nc2c(c1=O)SC(C)C2` (stereo unspecified), the inhibition is 20.3% (active).

For the compound `CC(=O)c1cc(C#N)c(N2CC(C)OC(C)C2)nc1C` (stereo unspecified), the inhibition was 10.2% (inactive).

In the case of `CC(=O)Nc1nc2ncccn2c1-c1ccc(C(F)(F)F)cc1`, the inhibition is 11.9% (inactive).

For `Cc1cccc(NC(=S)NCCN(C2CCCCC2)C2CCCC2)c1`, the inhibition was 23.8% (active).

For `CCOc1ccc(-n2c(SCC(=O)Nc3cc(C)c(NC(=O)c4ccccc4)cc3OC)nnc2-c2cccc(Cl)c2)cc1`, the inhibition was 2% (inactive).

`CS(=O)(=O)c1sc(C(=O)NC(=S)Nc2ccc(OC(F)(F)F)cc2)c2c1C=CCC2`: the inhibition is 9.81% (inactive).

With `O=C(Nc1ccc(Br)cc1)OCCN1C(=O)CCC12CCC(c1ccccc1)CC2` (stereo unspecified), the inhibition is -1.44% (inactive).
